Screening data as filed in PubChem.
A selection: hits, their analogues and other compounds. The true share with any hit is near 0.5%.
RTF Ca sens act: cardiac RTF calcium sensitization | P19429+P45379 | IANBD-labeled TnC RTF fluorescence at EC20 calcium; 0% EC20 calcium, 100% full calcium | activation, % at 7.2 µM | 340,000 tested, 0.24% active;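 active means activation above the mean over all tested compounds plus 3 SD, cut at about 30% in these data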;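 further: rise in fluorescence read as greater calcium sensitivity of cardiac thin filaments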
Keap1-Nrf2 PPI: Keap1-Nrf2 (human) interaction inhibition | Keap1 Kelch-Nrf2 peptide fluorescence polarization, 1536-well | AID 504523 | inhibition, % at 9.4 µM | Q14145 | 340,000 tested, 0.15% active; in the data active means inhibition above about 12%; inconclusive means no clear call, values can overlap the other calls; inactive means below about 7.3%;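 further: human Keap1 Kelch domain with fluorescein labeled Nrf2 9mer peptide probe; higher means more block of Keap1 binding to Nrf2 peptide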
Target sequence (Q14145 whole entry, looked up, the tested form may be a part): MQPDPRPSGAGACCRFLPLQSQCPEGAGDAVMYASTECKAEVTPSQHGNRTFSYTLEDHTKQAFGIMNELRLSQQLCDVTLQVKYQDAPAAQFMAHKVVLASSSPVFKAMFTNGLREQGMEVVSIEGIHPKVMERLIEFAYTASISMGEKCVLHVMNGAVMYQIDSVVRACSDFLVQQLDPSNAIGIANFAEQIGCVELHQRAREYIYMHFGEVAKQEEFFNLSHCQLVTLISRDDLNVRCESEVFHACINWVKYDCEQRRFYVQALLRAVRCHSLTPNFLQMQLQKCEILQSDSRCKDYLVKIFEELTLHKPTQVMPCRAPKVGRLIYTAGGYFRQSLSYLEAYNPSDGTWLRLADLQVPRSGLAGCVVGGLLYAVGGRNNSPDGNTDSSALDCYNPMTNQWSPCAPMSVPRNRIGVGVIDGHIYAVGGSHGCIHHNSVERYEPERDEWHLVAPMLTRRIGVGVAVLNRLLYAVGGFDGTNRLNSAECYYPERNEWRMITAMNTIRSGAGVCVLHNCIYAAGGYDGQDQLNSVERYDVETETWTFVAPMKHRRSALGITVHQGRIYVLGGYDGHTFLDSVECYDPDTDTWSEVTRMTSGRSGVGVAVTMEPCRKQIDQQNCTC
C-LANA FP: KSHV C-LANA DNA binding inhibition; MBP-C-LANA/FAM-LBS DNA binding, fluorescence polarization; inhibition, % at 9 µM; 340,000 tested, 0.078% active; AID 504423;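 active means highest replicate inhibition at or above 60% at 9 µM, even if other replicates fall short; inactive means all replicates below 60% inhibition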
RTF Ca sens inh: cardiac RTF calcium desensitization; 340,000 tested, 0.12% active; inhibition, % at 7.15 µM; IANBD-labeled cardiac RTF, Ca2+ fluorescence;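 active means inhibition above the mean inhibition of all tested compounds plus 3 SD, cut at about 17% in these data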;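 further: assay run at fixed EC70 calcium of 1.6 mM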
Of the large screens only hits and unclear results are named; the others gave an inactive call.

CC(C)c1ccc(NC(=O)C2CCC(CNC(=O)[C@@H]3Cc4ccccc4CN3)CC2)cc1 (stereo partly specified)	none
COc1cccc(C(C)NC(=O)c2ccncc2)c1 (stereo unspecified)	none
O=C(COC(=O)c1cccs1)Nc1cccc(S(=O)(=O)NC2=NCCCCC2)c1	none
COc1ccc(-n2nnnc2SCC(=O)Nc2ccccc2F)cc1	none
CCC(=O)/C=C1/Sc2ccccc2N1CC	none
NC(=O)c1cc[n+](CC2=C(C(=O)O)N3C(=O)[C@@H](NC(=O)C(c4ccccc4)S(=O)(=O)[O-])[C@H]3SC2)cc1 (stereo partly specified)	Keap1-Nrf2 PPI 23, C-LANA FP 102
Cc1ccc2c(c1)c(/C=C/c1cc[n+](C)cc1)c(C)n2C	RTF Ca sens act 241
N#CC1=C(N)Oc2cc(N)ccc2C1c1cccnc1 (stereo unspecified)	none
N#C/C(=C\c1ccc(N2CCCCC2)o1)C(=O)Nc1cccc(Br)c1	RTF Ca sens act 146
COc1cc(Cl)c(C)cc1NC(=O)CC1CCCC1	none
O=c1[nH]ncc2c3ccccc3n(Cc3cccc(Cl)c3)c12	RTF Ca sens act 56
CCOC(=O)/C(=C/C=C1\Sc2cc(C)c(C)cc2N1CC)C(C)=O	RTF Ca sens act 160
COc1cc(/C=C(\C#N)c2nc3ccccc3s2)ccc1OCC(=O)Nc1ccccc1	RTF Ca sens act 34
O=C(N/N=C/c1sc2ccccc2c1O)c1cccc2ccccc12	none
CCCCC(CCc1ccccn1)C(=O)c1ccccc1 (stereo unspecified)	none
COc1ccc(S(=O)(=O)N2CCc3ccccc32)cc1C(=O)N1CCOCC1	none
CC(C)(C)c1ccc(C(=O)O[C@H]2[C@H](Cc3ccccc3)NS(=O)(=O)[C@H]3C[C@@H]4C=C[C@]23O4)cc1	none
O=C(O)CCCN1C(=O)/C(=C/c2cn(-c3ccccc3)nc2-c2cccs2)SC1=S	RTF Ca sens act 31
COc1ccc(-n2nc3c(N4CCC(C(=O)NCc5ccco5)CC4)nnc(C)c3c2C)cc1	RTF Ca sens act 30
Cc1cc(NC(=O)C(C)SCC(=O)N(C)Cc2ccccc2F)no1 (stereo unspecified)	none
Cc1ccc(O)c(C(=O)c2cc(C#N)c(=O)n(-c3nccs3)c2)c1	RTF Ca sens act 69
Oc1oc(-c2ccccc2)nc1C=Nc1ccccc1	none
C=CCN1C(=O)/C(=C\C=C2\N(C)c3ccccc3C2(C)C)SC1=S	RTF Ca sens act 51
CC(=O)Nc1ccc(N=Cc2nc(-c3ccc(C)cc3)oc2O)cc1	RTF Ca sens act 38
Nc1c(/C=C2/C=CC(=O)C(O)=C2)c(=O)nc2sc(CC(=O)N3CCOCC3)nn12	C-LANA FP 110
CSCC[C@H](NC(=O)[C@H](Cc1ccccc1)n1c(=O)[nH]c2ccccc2c1=O)C(=O)N1CCC[C@H]1C(=O)O	none
COc1ccc(C(=O)N/N=C/c2sc3ccccc3c2O)cc1	RTF Ca sens act 32
CCN1CCN(Cc2c(O)ccc3c2O/C(=C\c2ccccc2)C3=O)CC1	none
CCOC(=O)C1Nc2ccccc2C2C(O)C(O)CC12 (stereo unspecified)	RTF Ca sens act 80
N=c1c(S(=O)(=O)c2ccccc2)cc2c(=O)n3ccccc3nc2n1Cc1cccnc1	none
Cc1cc(C)cc(N=Cc2[nH]c3ccc(Br)c(Cl)c3c2O)c1	RTF Ca sens act 64
Cc1nc(NC(=O)C2CC2)sc1C(=O)Nc1ccccc1	none
CC(=O)n1c(C=Nc2ccc(Cl)cc2)c(O)c2ccccc21	RTF Ca sens act 38
CC(C)CSC1=NSC2=NC(=O)/C(=C\c3coc4ccccc4c3=O)C(=N)N12	RTF Ca sens act 662
CCN1C(=O)/C(=C2/Sc3ccccc3N2CC)S/C1=N\c1ncn[nH]1	none
C[n+]1ccc(/C=C/c2c[nH]c3ccc(F)cc23)cc1	RTF Ca sens act 102
Cc1nn(-c2ccccc2)c(N2CCCC2)c1/C=C1\N=C(c2ccc(OC(C)C)cc2)OC1=O	RTF Ca sens act 64
Cc1occc1C(=O)/C(C#N)=C/c1ccc(O)c(Br)c1	none
Cc1ccnc2nc(C(=O)OCC(=O)N(CC(C)C)C3CCS(=O)(=O)C3)nn12 (stereo unspecified)	none
COc1ccc(N(CC(=O)NCCSCc2ccc(Cl)cc2)S(C)(=O)=O)cc1Cl	none
Cc1cc(/C=C2\SC(=S)N(C)C2=O)c(C)n1-c1ccccc1O	RTF Ca sens act 44
CCOC(=O)/C(=C\C=C1/Sc2ccccc2N1CC)C(C)=O	RTF Ca sens act 245
CC(=O)Nc1sc(/C(C#N)=C/c2ccc(Cl)c(Cl)c2)nc1-c1ccc(C)cc1	RTF Ca sens act 76
Cn1cc(/C=C/c2cc[n+](C)cc2)c2cc(Cl)ccc21	RTF Ca sens act 206
Cc1ccc(Nc2ncnc(Cl)c2N)cc1	none
